In publication PMC5700166:
Changes are numbered by the printed parent chain.

Key:
Assay in all cases: protein-binding microarray (PBM); PBM: ~300 nM protein, 6 mM HEPES pH 7.8, 80 mM KCl, 0.5 mM EDTA, 0.5 mM EGTA, 6% glycerol, 35 ng/ul poly-dIdC, 1% milk, 1 h, room temperature; Ap Aiptasia and Nv Nematostella (sea anemones) / Co Capsaspora / Aq Amphimedon (sponge) / Dm Drosophila / Hu human; RHD is the Rel homology domain; high values mean tight binding
Settings in all cases: dsDNA, one strand shown
[1] = biological target: T1, GST-Nv-NF-kB (Cys allele) (Nematostella vectensis, UniProt E5G601 2-411)
T1 sequence: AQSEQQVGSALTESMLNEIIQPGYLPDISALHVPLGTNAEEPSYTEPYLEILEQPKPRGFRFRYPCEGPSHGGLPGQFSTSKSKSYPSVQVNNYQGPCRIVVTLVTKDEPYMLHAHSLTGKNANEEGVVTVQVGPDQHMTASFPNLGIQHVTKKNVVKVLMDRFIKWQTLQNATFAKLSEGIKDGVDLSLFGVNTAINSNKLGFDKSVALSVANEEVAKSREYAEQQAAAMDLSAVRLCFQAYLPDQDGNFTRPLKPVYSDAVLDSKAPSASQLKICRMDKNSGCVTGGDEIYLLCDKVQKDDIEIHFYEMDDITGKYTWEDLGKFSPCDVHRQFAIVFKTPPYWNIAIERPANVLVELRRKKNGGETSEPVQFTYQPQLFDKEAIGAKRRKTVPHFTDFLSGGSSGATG

[2] = biological target: T2, GST-Nv-NF-kB (Ser allele) (Nematostella vectensis, UniProt A7UNT2 2-411)
T2 sequence: T1 sequence with Q21R, C66S, S207N, E215Q, V217A, E225K, A268E, D399E

GST-Co-NF-kB = biological target: T3, GST-Co-NF-kB (Capsaspora owczarzaki, UniProt F1ARL5 200-546)
T3 sequence: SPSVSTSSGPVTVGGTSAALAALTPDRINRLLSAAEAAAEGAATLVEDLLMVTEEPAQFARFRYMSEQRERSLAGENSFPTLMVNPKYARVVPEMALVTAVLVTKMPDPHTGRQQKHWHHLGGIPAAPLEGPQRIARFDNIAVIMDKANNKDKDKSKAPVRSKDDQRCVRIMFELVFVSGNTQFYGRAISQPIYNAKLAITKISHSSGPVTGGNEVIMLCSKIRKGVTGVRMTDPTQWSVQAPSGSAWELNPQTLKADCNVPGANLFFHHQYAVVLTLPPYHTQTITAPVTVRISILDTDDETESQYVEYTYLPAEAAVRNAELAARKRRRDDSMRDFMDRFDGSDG

GST-Aq-NF-kB = biological target: T4, GST-Aq-NF-kB (Amphimedon queenslandica, UniProt A9Y5G7 2-389)
T4 sequence: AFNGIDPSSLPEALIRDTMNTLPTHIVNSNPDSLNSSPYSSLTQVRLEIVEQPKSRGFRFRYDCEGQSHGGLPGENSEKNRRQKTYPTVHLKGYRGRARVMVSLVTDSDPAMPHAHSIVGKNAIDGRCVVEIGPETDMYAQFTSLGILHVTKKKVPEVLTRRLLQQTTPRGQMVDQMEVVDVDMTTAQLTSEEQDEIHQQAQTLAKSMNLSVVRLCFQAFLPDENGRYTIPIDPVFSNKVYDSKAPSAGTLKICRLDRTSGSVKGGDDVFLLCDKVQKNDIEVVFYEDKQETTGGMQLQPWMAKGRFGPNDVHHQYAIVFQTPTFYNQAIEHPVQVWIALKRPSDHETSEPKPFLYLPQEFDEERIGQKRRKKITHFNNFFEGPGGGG

GST-Hu-p50 = GST-Hu-p50 (Homo sapiens, UniProt P19838 7-356)
Chain of GST-Hu-p50 (P19838 7-356): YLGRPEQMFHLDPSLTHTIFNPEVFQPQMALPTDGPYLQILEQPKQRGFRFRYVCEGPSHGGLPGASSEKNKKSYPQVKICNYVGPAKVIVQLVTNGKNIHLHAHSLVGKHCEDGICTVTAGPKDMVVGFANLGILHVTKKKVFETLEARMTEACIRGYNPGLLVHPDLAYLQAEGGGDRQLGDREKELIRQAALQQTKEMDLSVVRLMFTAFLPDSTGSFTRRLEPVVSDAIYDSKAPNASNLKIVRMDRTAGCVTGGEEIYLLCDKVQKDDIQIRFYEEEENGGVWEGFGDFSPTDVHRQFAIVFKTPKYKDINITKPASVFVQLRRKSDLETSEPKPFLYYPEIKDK

GST-Dm-Relish = biological target: T5, GST-Dm-Relish (Drosophila melanogaster, UniProt Q94527 99-473)
T5 sequence: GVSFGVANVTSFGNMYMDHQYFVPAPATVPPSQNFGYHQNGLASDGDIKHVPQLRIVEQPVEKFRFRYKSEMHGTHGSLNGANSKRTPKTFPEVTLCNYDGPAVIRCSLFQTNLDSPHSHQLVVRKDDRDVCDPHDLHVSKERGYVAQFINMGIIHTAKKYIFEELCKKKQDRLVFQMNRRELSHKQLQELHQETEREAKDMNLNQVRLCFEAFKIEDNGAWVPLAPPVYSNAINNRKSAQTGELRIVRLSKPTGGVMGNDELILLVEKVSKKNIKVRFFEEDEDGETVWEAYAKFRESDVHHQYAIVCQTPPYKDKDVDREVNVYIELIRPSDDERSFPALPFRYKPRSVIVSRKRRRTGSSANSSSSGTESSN

GST-Ap-NF-kB RHD = biological target: T6, GST-Ap-NF-kB RHD (Exaiptasia pallida (Aiptasia), UniProt A0A913YAJ5 2-422)
T6 sequence: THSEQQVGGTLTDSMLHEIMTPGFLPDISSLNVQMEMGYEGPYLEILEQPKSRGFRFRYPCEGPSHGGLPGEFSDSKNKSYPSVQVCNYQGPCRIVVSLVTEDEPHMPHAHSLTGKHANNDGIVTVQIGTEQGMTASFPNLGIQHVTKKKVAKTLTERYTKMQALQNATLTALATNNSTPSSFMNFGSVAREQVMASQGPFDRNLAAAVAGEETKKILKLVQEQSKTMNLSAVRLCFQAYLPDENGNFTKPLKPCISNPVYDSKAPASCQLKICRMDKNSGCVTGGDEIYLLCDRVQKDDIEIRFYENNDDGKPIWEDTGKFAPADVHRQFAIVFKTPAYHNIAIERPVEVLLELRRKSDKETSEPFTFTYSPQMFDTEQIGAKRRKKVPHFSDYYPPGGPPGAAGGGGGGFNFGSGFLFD

Sequence	binding signal [1] [z-score]	binding signal [2] [z-score]	binding signal (GST-Co-NF-kB) [z-score]	binding signal (GST-Aq-NF-kB) [z-score]	binding signal (GST-Hu-p50) [z-score]	binding signal (GST-Dm-Relish) [z-score]	binding signal (GST-Ap-NF-kB RHD) [z-score]
CCGATTAACATCACTTCGGGAAATGATGTTAATCGGGTCTTGATTCGCTTGACGCTGCTG	2.8	1.97	2.89	2.16	1.48		
CCGATTAACATCAGGTAAATACCTGATGTTAATCGGGTCTTGATTCGCTTGACGCTGCTG	2.06	3.12		4.2	2.11	4.77	
CCGATTAACATCATAATGGGAAATGATGTTAATCGGGTCTTGATTCGCTTGACGCTGCTG	2.83	2.35	1.93	1.68	2.18		
CCGATTAACATCAGAAAATACCATGATGTTAATCGGGTCTTGATTCGCTTGACGCTGCTG	1.12	1.7		1.58	1.63	3.11	
CCGATTAACATCAGGTGATCACCTGATGTTAATCGGGTCTTGATTCGCTTGACGCTGCTG		2.18		1.32	1.9	2.86	
CCGATTAACATCAGGAAATTCCATGATGTTAATCGGGTCTTGATTCGCTTGACGCTGCTG	1.06			3.91	1.1	1.68	
CCGATTAACATCAAAAAAATTCCTGATGTTAATCGGGTCTTGATTCGCTTGACGCTGCTG	1.23	1.22		2.87	1.79	3.84	
CCGATTAACATCAAAATTTGCCCTGATGTTAATCGGGTCTTGATTCGCTTGACGCTGCTG		1.28	1.18	1.61	1.54		
CCGATTAACATCAAAAACTTTCCTGATGTTAATCGGGTCTTGATTCGCTTGACGCTGCTG		1.54		2.68	1.25	2.34	
CCGATTAACATCAAAAAAGTCCGTGATGTTAATCGGGTCTTGATTCGCTTGACGCTGCTG	1.12			3.69	1.4	4.7	
CCGATTAACATCAAAGTGGGAAATGATGTTAATCGGGTCTTGATTCGCTTGACGCTGCTG	3.3	2.91	2.54	1.64	2.09		
CCGATTAACATCAATTCCCAAAATGATGTTAATCGGGTCTTGATTCGCTTGACGCTGCTG	2.17	2.29	1.45	1.31	1.25	1.29	
CCGATTAACATCAGAAATTGCCCTGATGTTAATCGGGTCTTGATTCGCTTGACGCTGCTG	1.33			2.44	1.68		
CCGATTAACATCAAAAAATTTTCTGATGTTAATCGGGTCTTGATTCGCTTGACGCTGCTG		1.98		1.49	2.15	2.72	
CCGATTAACATCACCAAAATTCCTGATGTTAATCGGGTCTTGATTCGCTTGACGCTGCTG		1.17		1.17	1.51	1.01	
CCGATTAACATCAAAATTTCCGGTGATGTTAATCGGGTCTTGATTCGCTTGACGCTGCTG		1.02		3.05	2.46	1.67	

Sequence	binding signal [1] [z-score]	binding signal [2] [z-score]	binding signal (GST-Co-NF-kB) [z-score]	binding signal (GST-Aq-NF-kB) [z-score]	binding signal (GST-Hu-p50) [z-score]	binding signal (GST-Dm-Relish) [z-score]	binding signal (GST-Ap-NF-kB RHD) [z-score]
CCGATTAACATCACCACCACCCCTGATGTTAATCGGGTCTTGATTCGCTTGACGCTGCTG			2.34	1.75	2.36	1.39	1.55
CCGATTAACATCACCCCAAACGCTGATGTTAATCGGGTCTTGATTCGCTTGACGCTGCTG			1.79	1.09	1.17		1.27
CCGATTAACATCAGTTGGGAAAATGATGTTAATCGGGTCTTGATTCGCTTGACGCTGCTG	3.62	4.31	2.64	1.77	2.33		
CCGATTAACATCAGGAAATAACCTGATGTTAATCGGGTCTTGATTCGCTTGACGCTGCTG	3.04	3.75		4.91	5.04	3.31	
CCGATTAACATCAGGTTATTCCATGATGTTAATCGGGTCTTGATTCGCTTGACGCTGCTG		2.28		1.85	3.32	2.41	
CCGATTAACATCAAAATTTACCGTGATGTTAATCGGGTCTTGATTCGCTTGACGCTGCTG	1.63	3.7	1.05	2.12	2.17	3.37	
CCGATTAACATCAAAATTTTTCCTGATGTTAATCGGGTCTTGATTCGCTTGACGCTGCTG		1.42	1.06	1.46	1.87	2.86	
CCGATTAACATCAAGAAAATTCCTGATGTTAATCGGGTCTTGATTCGCTTGACGCTGCTG				1.97	1.07	1.53	
CCGATTAACATCAGGTATTTTACTGATGTTAATCGGGTCTTGATTCGCTTGACGCTGCTG		2.63		1.93	2	4.67	
CCGATTAACATCAGGACCGTCCCTGATGTTAATCGGGTCTTGATTCGCTTGACGCTGCTG	3.73			6.42			4.25
CCGATTAACATCATTGTCCCTTCTGATGTTAATCGGGTCTTGATTCGCTTGACGCTGCTG	4.09			2.67			2.23
CCGATTAACATCAGGAATTTTCATGATGTTAATCGGGTCTTGATTCGCTTGACGCTGCTG				1.37	1.36	1.12	
CCGATTAACATCACGGAATTTCCTGATGTTAATCGGGTCTTGATTCGCTTGACGCTGCTG				4.83	1.38	1.89	
CCGATTAACATCAGGACACTCCCTGATGTTAATCGGGTCTTGATTCGCTTGACGCTGCTG	2.51			5.35			1.81
CCGATTAACATCATGGGGCATGCTGATGTTAATCGGGTCTTGATTCGCTTGACGCTGCTG				1.06			1.18
CCGATTAACATCAGGGGCCGTAATGATGTTAATCGGGTCTTGATTCGCTTGACGCTGCTG	1.75			2.32			1.66
